Only some compounds are listed: those with a hit (about 3.5% of all), similar ones and a draw of the others.
SKN-1 inh: blocks SKN-1 activity in C. elegans; C. elegans VP596 Pgst-4::GFP/RFP ratio, acrylamide-induced, 24 h; inhibition, % at 21.8 µM; 360,000 compounds, 0.49% hits;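 active = interference check ratio from 0.5 to 1.5 plus GFP to RFP signal ratio inhibition reaching or exceeding a fixed threshold, cut at about 30% in these data, passing the limit was not always enough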
CHRM1 antagonist: blocks human M1 muscarinic receptor. CHO-K1 hM1, Fluo-8 calcium fluorescence, ACh EC80 antagonist. inhibition, % at 3 µM. AID 588852. 360,000 compounds, 1.3% hits. P11229;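 active = percent inhibition above its own plate's cutoff, namely the mean of that plate's compound wells plus 3 SD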;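 note: peak over basal fluorescence ratio during 140 s after agonist addition; 0% = ACh EC80 plus DMSO and 100% = DMSO alone without agonist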
Target sequence (P11229 whole entry, looked up): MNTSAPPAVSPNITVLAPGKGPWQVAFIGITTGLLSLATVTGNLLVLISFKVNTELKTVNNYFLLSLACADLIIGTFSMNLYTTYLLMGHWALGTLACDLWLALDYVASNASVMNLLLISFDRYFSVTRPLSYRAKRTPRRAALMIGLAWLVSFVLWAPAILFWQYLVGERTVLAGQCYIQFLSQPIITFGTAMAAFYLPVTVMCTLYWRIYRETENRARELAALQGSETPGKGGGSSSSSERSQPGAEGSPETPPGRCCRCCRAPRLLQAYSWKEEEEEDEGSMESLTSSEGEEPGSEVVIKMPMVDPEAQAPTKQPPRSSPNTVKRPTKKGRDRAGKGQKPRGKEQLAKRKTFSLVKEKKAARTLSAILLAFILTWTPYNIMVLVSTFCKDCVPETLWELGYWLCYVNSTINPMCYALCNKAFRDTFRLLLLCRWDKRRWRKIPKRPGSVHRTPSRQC
Myeloid diff 2: promotes myeloid progenitor differentiation; calls only at 10 µM; 360,000 compounds, 1% hits; ER-HoxA9 myeloid progenitors, lysozyme-GFP differentiation, flow cytometry; AID 624256;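 active = normalized GFP-positive differentiation at or above the plate's own cutoff, the solvent-only control mean plus 3 SD; inconclusive = no clear call, values can overlap the other calls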;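 note: cells exposed to compound for four days before flow analysis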
ATG4B inhibitor: blocks human ATG4B protease cleavage of LC3 substrate. ATG4B cleavage of LC3-PLA2, NBD-HPC fluorescence, 1 h. inhibition, % at 8.33 µM. 340,000 compounds, 0.51% hits. AID 504462; in the data active = inhibition above about 40%
M1 PAM: potentiates human M1 receptor response to acetylcholine; 360,000 compounds, 0.088% hits; activation, % at 3 µM; P11229; CHO-K1 hM1, Fluo-8 calcium fluorescence, ACh EC20; 0% = ACh EC20, 100% = maximal ACh; in the data active = activation above about 19%, passing the limit was not always enough
M1 ag: activates human CHRM1 receptor. P11229. CHO-K1 hM1, Fluo-8 calcium fluorescence, agonist mode; 0% DMSO, 100% acetylcholine EC100. activation, % at 3 µM. 360,000 compounds, 0.33% hits;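 active = activation above the run's mean compound activation plus 3 SD, cut at about 16% in these data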;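 note: peak over basal fluorescence ratio within a 140 s kinetic read after compound addition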
Numbers without * were called inactive; i = inactive; u = inconclusive; x = not tested or not shown; + = active, no number.

SMILES | SKN-1 inh | CHRM1 antagonist | Myeloid diff 2 | ATG4B inhibitor | M1 PAM | M1 ag
CCOc1ccc(-c2c(C(=O)N/N=C/c3ccc(OC(C)C)cc3)nnn2-c2nonc2N)cc1 | 4 | 5 | i | -6 | 10 | 21*
COc1cccc(C(=O)Nc2cc(C)ccc2NC(=O)COc2ccccc2)c1 | 4 | 48* | i | 0 | -17 | -10
N#Cc1c(N)n(CCNC(=O)c2cccs2)c2nc3ccccc3nc12 | -10 | 7 | + | -11 | 3 | -1
NC(c1ccccc1)c1cccs1 (stereo not drawn) | -2 | 7 | i | x | 9 | 7
CC(=C/c1ccco1)/C=N/NC(=O)c1ccncc1 | -2 | -12 | i | -1 | 8 | -1
CCCCCCCC(=O)C(C)C(=O)N(C)[C@H](Cc1ccc(OC)cc1)C(=O)N(C)[C@H](C(N)=O)C(C)C (stereo partly drawn) | 6 | -14 | i | -4 | 7 | -6
N#C/C(=C\C=C\c1ccccc1)c1nc(-c2ccc(Cl)cc2)cs1 | 17 | -4 | i | 10 | 11 | -2
CC(C)CNC(=O)c1cccc(NC(=O)c2ccccc2-c2ccccc2C(=O)O)c1 | 20 | -14 | i | -4 | 3 | -3
CCOC(=O)N1CCC(NC(=O)c2cccs2)CC1 | 10 | -14 | i | 5 | 1 | -3
CCc1ccc2nc(N3CCN(C(=O)C(C)(C)C)CC3)sc2c1 | 10 | 8 | + | -5 | -5 | -3
C[C@]12CCC3C(CC[C@H]4CC(O)CC[C@]34C)C1CC/C2=N/NC(=O)c1ccncc1 (stereo partly drawn) | -12 | 9 | + | -4 | -2 | -6
Cc1c(NC(=O)CN2C(=O)NC3(CCCC3)C2=O)c(=O)n(-c2ccccc2)n1C | 3 | -13 | i | 4 | 10 | -3
CCCCNc1c(-c2ccc(SC(C)CC)cc2)nc2cnccn12 (stereo not drawn) | 13 | 28 | + | 12 | -20 | -9
CC(C)Cn1nc(C(=O)OCC(=O)NCC(F)(F)F)c2ccccc2c1=O | -7 | -18 | i | -7 | 15 | -3
CCOC(=O)N1CCC(N2C(=O)c3ccccc3C2Nc2ccc(Cl)cn2)CC1 (stereo not drawn) | 3 | -15 | i | -10 | 8 | -5
COc1ccccc1NC(=O)NNC(=O)c1ccc2ccccc2c1O | 23 | -19 | i | -4 | 13 | -2
CCN1C(=O)/C(=C/C=C2\N(CC)c3cc(S(=O)(=O)N(C)C)ccc3N2c2ccccc2)SC1=S | 83 | -10 | + | 3 | 5 | 6
O=C(CCCNC(=O)c1ccc(Cl)cc1)Nc1ncccc1O | 0 | -17 | i | 6 | 26* | 10
CN1CCC(=C2c3ccccc3C(O)c3ccccc32)CC1 (stereo not drawn) | 28 | 100* | i | 10 | -35 | -11
CCc1nc2ccccc2c(C(=O)O)c1C | -8 | -7 | i | -2 | 9 | -3
CCOC(=O)c1c(-c2ccc3ccccc3c2)csc1NC(=O)CCCC(=O)O | 4 | -5 | i | 13 | 2 | -3
O=C(CNC(=O)c1ccccc1)NCCc1ccc(O)c(O)c1 | 13 | -3 | i | x | 31* | -4
COc1ccc(-c2oc3c(c2C#CCCCCO)C(OCCO)CC3)cc1 (stereo not drawn) | 15 | x | i | x | x | x
Cc1ccc(CCC(=O)Nc2ccc(N(C)C)cc2)o1 | 6 | -20 | i | -2 | 9 | -4
NC(=O)C1CCN(c2nc(-c3cccnc3)cs2)CC1 | 5 | -6 | i | -1 | 7 | -8
SMILES | SKN-1 inh | CHRM1 antagonist | Myeloid diff 2 | ATG4B inhibitor | M1 PAM | M1 ag
O=C(NCc1ccccc1)Nc1nnc([C@@H]2C[C@H](O)[C@@H](CO)O2)s1 | -12 | -14 | i | x | 7 | -3
Cc1ccccc1-n1c(SCC(=O)N2CCCC2)nnc1-c1ccccn1 | -21 | -37 | i | 0 | 22* | 1
Cc1ccc(OCC(=O)Nc2ccc3c4c(cccc24)CC3)c(C)c1 | 7 | -1 | + | -4 | 8 | -6
COc1ccc(S(=O)(=O)Cc2ccc(C(=O)NCc3cccs3)o2)cc1 | 8 | -2 | i | -5 | 1 | -2
COc1ccc(CC(=O)NCc2ccc3c(c2)cc(C)n3C)cc1 | 50* | 13 | i | -4 | 0 | -3
CC(=O)Nc1cc2c3c(cccc3c1)-c1ccccc1-2 | 1 | -6 | + | -19 | 3 | -3
CCN(CC)CCNC(=O)c1ccc(NC(=O)c2ccc(Cl)c(S(=O)(=O)N3CCCCCC3)c2)cc1 | 6 | 100* | i | -5 | -25 | -7
C/C(=N\NC(=O)C1(C)NC(C)(C)Cc2ccccc21)c1ccccc1 (stereo not drawn) | 9 | -5 | i | -4 | 4 | -8
C=CC[C@@H](CC(=O)N[C@H](CO)Cc1ccccc1)C(=O)N[C@H](COC(=O)[C@@H](CC=C)Cc1ccc(F)cc1)Cc1c[nH]c2ccccc12 | 2 | 12 | i | -23 | 1 | -5
O=C1N(Cc2cccc(Cl)c2)C[C@@H]2C[C@@H](c3ccsc3)N3CCC[C@@]123 | 8 | 34* | i | 3 | -30 | -12
CC(C)(C)c1ccc(C(O)c2ncc(-c3cccc(F)c3)[nH]2)cc1 (stereo not drawn) | 3 | -4 | i | x | -2 | -3
Clc1ccc(-c2nnc(-c3ccccc3Cl)o2)cc1 | 62* | 14 | i | 10 | -10 | -3
CCOc1nc(-c2ccncc2)nc2ccccc12 | 39* | -6 | i | 6 | 7 | -4
O=C(CCC1CCN(C(=O)C2CC=CCC2)CC1)Nc1ccccc1 (stereo not drawn) | 0 | -17 | i | x | 7 | -3
CCOC(=O)c1ccc(NC(=S)N2CCSC2c2ccc(Br)cc2)cc1 (stereo not drawn) | -1 | 33* | i | -1 | -4 | 34*
Cc1cc(C=C2C(=O)c3ccccc3C2=O)c(C)n1-c1ccc(Cl)cc1 | 8 | 5 | i | -2 | -7 | -6

Screening data: PubChem, several laboratories
